Measurements taken from the supplement of paper PMC11732987, “Enantioselective OTUD7B fragment discovery through chemoproteomics screening and high-throughput optimisation” (Communications Chemistry, 2025).

Assays:
Assay in all cases: log2 ratio of Biotin-Ahx-Ub-VS probe labelling (fragment/DMSO); higher = less target engagement (more negative = stronger competition), active = hit call of the paper (q ≤ 0.05, log2 ratio ≤ -1)
Details in all cases: compound concentration: 200 uM; treatment time: 3 h
[1] = target: T1, USP19 (UniProt O94966)
T1 sequence (whole entry): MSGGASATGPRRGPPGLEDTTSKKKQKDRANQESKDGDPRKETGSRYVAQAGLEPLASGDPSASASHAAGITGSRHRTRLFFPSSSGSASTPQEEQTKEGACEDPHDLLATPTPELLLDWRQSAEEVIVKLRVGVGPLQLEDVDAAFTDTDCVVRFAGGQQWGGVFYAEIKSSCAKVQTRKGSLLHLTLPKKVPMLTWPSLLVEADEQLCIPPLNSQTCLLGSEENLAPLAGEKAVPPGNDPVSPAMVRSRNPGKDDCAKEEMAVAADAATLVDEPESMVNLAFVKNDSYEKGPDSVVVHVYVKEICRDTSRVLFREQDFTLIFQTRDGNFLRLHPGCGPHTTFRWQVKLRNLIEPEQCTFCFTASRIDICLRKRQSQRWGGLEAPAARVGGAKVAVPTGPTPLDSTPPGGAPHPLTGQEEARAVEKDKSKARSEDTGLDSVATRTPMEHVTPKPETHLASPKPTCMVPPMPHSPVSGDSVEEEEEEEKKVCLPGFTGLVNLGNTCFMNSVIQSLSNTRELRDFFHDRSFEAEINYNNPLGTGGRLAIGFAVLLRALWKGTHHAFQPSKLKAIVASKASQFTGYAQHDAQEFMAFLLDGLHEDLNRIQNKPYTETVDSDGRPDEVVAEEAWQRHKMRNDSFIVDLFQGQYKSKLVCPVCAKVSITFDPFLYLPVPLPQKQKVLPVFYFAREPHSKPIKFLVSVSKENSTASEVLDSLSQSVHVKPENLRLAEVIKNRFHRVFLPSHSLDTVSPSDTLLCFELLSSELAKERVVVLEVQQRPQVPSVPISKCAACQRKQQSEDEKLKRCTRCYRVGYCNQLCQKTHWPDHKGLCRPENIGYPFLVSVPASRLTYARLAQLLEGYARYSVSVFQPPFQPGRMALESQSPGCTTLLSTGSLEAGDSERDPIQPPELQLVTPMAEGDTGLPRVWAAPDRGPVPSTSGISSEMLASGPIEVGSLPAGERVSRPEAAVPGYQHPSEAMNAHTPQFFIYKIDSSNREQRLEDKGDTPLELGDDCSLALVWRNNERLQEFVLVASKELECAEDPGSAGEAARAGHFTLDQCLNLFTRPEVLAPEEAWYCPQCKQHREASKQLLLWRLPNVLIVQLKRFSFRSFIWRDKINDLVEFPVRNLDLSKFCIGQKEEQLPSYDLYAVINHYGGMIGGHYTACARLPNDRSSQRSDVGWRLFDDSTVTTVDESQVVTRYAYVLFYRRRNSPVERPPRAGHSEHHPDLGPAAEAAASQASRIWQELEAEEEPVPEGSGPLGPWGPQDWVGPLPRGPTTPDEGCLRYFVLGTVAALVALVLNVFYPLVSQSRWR
How it was run: (§1)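 HEK293T lysate, 495 µg per sample in Tris/CHAPS/IGEPAL buffer with protease inhibitors, was treated in triplicate with fragment at 200 µM or vehicle for 3 h and then with Biotin-Ahx-Ub-VS at 0.5 µM final for 1 h. Labelled DUBs were NeutrAvidin-enriched, digested with LysC and trypsin, and run by diaPASEF LC-MS/MS. Spectronaut label-free quantities were global-median-normalised, and values are average log2 fragment/vehicle ratios by unpaired t-test on proteins with ≥2 unique peptides.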

[2] = target: T2, USP22 (UniProt Q9UPT9)
T2 sequence (whole entry): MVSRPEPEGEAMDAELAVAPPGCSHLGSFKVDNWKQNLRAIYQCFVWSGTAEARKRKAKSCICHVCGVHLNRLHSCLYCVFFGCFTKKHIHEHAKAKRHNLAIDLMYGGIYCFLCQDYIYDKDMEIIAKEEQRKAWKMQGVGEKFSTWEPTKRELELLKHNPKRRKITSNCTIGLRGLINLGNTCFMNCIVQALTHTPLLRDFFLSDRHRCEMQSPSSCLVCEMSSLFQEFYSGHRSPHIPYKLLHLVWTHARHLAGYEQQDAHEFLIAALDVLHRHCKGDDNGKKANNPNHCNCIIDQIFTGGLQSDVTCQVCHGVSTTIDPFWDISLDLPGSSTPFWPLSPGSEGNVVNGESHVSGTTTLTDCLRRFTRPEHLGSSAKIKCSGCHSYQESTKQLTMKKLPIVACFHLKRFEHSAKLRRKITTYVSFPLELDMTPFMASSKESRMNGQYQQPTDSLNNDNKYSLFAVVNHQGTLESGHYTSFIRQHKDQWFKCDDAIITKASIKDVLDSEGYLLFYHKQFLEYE
How it was run: as §1

[3] = target: USP24 (UniProt Q9UPU5)
How it was run: as §1

[4] = target: T3, USP25 (UniProt Q9UHP3)
T3 sequence (whole entry): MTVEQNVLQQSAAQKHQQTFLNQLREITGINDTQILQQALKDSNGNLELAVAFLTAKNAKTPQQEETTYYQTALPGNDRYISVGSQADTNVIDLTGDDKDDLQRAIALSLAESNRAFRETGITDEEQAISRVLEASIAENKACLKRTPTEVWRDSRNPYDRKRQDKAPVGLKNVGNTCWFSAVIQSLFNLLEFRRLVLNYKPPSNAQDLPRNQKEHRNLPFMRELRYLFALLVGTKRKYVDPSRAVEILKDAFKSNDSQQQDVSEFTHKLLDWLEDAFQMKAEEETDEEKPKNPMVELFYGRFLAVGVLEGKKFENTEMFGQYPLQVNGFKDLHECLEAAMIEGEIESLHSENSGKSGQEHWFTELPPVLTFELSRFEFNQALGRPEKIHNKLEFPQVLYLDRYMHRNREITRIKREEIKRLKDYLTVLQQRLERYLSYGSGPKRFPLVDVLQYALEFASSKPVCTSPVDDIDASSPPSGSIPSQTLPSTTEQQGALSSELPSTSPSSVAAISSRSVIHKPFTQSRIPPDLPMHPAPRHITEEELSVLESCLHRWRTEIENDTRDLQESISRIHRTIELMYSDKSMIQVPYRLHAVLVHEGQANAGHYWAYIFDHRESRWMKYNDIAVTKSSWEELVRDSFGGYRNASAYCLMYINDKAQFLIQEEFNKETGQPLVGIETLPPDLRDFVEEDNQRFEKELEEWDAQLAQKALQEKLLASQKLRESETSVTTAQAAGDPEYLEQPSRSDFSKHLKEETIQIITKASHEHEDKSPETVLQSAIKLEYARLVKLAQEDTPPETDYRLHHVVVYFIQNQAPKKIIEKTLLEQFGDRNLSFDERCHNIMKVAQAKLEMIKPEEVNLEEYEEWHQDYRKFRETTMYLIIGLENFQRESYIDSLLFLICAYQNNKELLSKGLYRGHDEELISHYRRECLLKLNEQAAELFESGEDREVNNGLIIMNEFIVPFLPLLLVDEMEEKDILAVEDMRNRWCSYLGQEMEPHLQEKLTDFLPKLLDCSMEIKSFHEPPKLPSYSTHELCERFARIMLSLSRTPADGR
How it was run: as §1

[5] = target: T4, USP28 (UniProt Q96RU2)
T4 sequence (whole entry): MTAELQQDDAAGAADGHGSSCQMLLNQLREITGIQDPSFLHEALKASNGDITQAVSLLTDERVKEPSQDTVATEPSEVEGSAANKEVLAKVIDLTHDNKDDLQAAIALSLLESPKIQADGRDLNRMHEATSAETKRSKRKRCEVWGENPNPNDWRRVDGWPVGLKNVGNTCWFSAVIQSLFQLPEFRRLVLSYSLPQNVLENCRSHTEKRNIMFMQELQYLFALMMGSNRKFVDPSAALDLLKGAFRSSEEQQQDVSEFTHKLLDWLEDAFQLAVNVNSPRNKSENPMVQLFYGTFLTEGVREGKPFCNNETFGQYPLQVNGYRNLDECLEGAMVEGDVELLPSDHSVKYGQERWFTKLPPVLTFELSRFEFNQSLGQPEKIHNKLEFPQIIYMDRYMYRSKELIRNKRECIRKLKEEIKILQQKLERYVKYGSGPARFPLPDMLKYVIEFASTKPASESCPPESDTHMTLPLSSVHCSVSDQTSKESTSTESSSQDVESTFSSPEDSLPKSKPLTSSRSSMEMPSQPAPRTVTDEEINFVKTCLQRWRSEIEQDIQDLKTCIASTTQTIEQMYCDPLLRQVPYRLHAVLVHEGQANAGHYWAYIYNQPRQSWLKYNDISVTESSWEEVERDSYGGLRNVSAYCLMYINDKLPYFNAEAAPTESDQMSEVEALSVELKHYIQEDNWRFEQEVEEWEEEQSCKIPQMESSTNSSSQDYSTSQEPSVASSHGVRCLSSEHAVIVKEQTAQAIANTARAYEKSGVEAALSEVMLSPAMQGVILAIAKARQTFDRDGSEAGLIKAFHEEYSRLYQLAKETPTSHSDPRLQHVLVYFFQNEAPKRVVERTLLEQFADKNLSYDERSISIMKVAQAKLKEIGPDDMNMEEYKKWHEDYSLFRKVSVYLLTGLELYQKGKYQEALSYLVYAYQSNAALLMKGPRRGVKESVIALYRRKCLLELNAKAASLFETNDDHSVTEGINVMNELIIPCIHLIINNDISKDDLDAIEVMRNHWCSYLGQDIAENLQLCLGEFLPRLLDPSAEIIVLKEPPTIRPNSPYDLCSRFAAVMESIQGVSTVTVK
How it was run: as §1

Measured: log2 ratio of Biotin-Ahx-Ub-VS probe labelling

Sequence of USP24 (Q9UPU5 whole entry): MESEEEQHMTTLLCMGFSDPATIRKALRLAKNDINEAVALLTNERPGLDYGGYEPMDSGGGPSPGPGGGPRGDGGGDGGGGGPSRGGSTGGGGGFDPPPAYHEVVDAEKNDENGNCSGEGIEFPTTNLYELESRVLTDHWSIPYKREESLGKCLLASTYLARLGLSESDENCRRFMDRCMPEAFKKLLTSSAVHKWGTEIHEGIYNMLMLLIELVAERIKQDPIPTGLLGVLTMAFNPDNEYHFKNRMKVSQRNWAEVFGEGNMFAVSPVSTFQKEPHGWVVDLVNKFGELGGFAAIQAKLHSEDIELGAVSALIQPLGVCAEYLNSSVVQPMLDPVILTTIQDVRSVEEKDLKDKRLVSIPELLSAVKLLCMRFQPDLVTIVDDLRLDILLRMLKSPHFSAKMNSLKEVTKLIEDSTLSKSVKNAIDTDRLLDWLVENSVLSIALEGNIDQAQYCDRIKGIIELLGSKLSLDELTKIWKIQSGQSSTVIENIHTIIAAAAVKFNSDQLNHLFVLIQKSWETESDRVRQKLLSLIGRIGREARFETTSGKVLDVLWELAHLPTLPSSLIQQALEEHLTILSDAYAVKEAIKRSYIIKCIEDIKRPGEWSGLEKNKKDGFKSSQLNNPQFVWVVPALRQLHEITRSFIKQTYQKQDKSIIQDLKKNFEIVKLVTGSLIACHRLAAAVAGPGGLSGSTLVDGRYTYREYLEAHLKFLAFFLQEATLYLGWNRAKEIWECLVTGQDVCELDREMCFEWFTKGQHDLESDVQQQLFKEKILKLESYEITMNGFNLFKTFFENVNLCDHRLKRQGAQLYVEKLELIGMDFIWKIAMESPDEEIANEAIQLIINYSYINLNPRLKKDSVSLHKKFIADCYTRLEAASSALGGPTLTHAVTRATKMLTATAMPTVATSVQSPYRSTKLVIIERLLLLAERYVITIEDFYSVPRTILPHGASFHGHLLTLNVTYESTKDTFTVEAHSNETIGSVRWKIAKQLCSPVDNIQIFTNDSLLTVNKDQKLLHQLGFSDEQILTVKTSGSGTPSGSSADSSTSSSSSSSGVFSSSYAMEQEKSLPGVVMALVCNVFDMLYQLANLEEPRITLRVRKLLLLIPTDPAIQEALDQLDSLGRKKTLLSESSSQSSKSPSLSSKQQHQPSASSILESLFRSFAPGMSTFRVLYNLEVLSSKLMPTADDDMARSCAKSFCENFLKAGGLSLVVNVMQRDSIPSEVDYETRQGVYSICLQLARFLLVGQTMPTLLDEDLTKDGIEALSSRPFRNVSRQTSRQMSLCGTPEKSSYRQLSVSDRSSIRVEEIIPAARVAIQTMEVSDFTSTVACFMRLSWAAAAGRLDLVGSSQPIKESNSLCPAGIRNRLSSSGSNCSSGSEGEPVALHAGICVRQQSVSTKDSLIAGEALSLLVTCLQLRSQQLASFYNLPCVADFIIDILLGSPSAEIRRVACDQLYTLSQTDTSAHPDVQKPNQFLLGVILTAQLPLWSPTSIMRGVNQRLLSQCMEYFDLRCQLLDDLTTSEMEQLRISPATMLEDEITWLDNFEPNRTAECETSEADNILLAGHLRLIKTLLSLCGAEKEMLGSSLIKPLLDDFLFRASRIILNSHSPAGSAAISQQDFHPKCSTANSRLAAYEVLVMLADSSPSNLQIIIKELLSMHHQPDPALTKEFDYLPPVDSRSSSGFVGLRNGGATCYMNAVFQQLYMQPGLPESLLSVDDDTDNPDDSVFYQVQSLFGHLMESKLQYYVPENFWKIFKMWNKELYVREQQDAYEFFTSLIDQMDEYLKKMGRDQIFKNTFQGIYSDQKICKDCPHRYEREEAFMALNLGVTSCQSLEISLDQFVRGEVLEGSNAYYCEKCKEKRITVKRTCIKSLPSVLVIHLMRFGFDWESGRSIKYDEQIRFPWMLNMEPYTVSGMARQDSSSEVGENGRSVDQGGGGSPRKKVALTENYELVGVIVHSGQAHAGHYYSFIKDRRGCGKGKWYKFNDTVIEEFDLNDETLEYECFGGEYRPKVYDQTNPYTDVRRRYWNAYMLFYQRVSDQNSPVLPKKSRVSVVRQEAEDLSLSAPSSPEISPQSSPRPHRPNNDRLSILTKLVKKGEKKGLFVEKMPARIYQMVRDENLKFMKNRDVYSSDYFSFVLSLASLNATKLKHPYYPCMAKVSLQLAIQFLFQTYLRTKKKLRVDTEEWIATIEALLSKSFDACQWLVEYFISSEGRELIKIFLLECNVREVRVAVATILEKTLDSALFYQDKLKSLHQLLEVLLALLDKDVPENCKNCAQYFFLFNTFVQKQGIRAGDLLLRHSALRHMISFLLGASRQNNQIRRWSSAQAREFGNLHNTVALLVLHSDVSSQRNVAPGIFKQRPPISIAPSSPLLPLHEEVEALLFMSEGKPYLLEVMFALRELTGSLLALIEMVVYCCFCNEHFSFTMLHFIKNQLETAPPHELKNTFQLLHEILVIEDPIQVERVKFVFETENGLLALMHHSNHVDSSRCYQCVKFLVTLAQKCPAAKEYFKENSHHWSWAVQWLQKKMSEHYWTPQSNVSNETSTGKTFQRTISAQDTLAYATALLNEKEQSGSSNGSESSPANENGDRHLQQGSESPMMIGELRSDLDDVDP

Cl.O=C(CCl)N1CCc2ncncc2C1
inactive: [1] -0.554 | [2] -0.0201 | [3] -0.491 | [4] -0.276 | [5] -0.582
